# Compound activity from PubChem.
# Most compounds without a hit are left out; they make up all but 2.4% or so of the library.
# PPC-1+TRAIL kill – PPC-1 cancer cell killing with TRAIL present. PPC-1 cells + TRAIL, ATPLite viability luminescence. cell killing (% activity), % at 4 µM or 5 µM. hit rate 0.41% among 220,000. AID 1443;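 active = cell killing above 50% in the first pass at 4 µM, then a duplicate retest at 5 µM averaging 50% or more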;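 also: plate controls were cells with TRAIL plus DMSO for no effect and medium-only wells lacking cells for full effect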
# HSP90 refold inh – HSP90 refolding inhibition in rabbit reticulocyte lysate; luciferase refolding luminescence, 3 h; hit rate 0.91% among 290,000; AID 1789; inhibition, % at 5.6 µM;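 active = inhibition above the screen-wide mean plus 3 SD, computed separately per campaign, cut at about 16% in these data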;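 also: 0% = DMSO wells and 100% = 60 µM geldanamycin wells; inhibitors lower the luminescence because luciferase stays unfolded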
# STAT1 blocker – inhibitors of IFN-gamma induced STAT1 signaling; hit rate 0.35% among 200,000; inhibition, % at 5.5 µM; NIH 3T3 STAT1-luciferase reporter, luminescence;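 active = inhibition above a set limit, the mean inhibition across all tested compounds plus 3 SD, cut at about 34% in these data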;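 also: 0% = IFN-gamma with DMSO and 100% = IFN-gamma with 300 µM nifuroxazide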
# STAT3 inh-1 – STAT3 signaling inhibition; U3A cells, IL-6 STAT3-luciferase reporter, luminescence; host cell line lacks STAT1; inhibition, % at 5.5 µM; hit rate 0.89% among 190,000;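 active = inhibition above the mean inhibition across all screened compounds plus 3 SD, cut at about 44% in these data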;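 also: 0% = DMSO only wells and 100% = 100 µM nifuroxazide control wells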
# HSF1 inh – HSF1 inhibition; NIH3T3-HGL HSE-luciferase, MG132-induced, luminescence 8 h; stronger effect = lower value; activity change, negative = inhibition, % at 7.5 µM (by protocol); hit rate 0.77% among 300,000; AID 2098;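 active = more than half of replicate wells show activity change below -50%, luminescence cut by over half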;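 also: luciferase reports HSF-1 transcriptional activity via heat shock element; 0% = median of DMSO wells and -100% = zero luminescence signal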
# C8 TRAIL sens – sensitizes caspase-8 expressing cells to TRAIL; hit rate 1% among 360,000; inhibition (viability loss, TRAIL sensitization), % at 10 µM; NB7+C8 cells + TRAIL, ATPlite viability luminescence;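 active = compounds causing at least 50% loss of cell viability in the single-dose screen, relative to plate controls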
# STAT3 inh-2 – STAT3 inhibition, confirmation assay. shares compounds with STAT3 inh-1. U3A cells, IL-6 STAT3 luciferase reporter, luminescence; cell line lacks STAT1. inhibition, % at 5.7 µM. hit rate 45% among 1,200. AID 1265;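 active = inhibition above the hit cutoff computed for the primary STAT3 screen, cut at about 44% in these data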;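 also: 0% = IL-6 plus DMSO and 100% = IL-6 plus nifuroxazide control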
# NFkB inh 2 – NF-kappaB inhibition in STAT3 inhibitor counter-screen | inhibition, % at 5.7 µM | hit rate 36% among 1,200 | AID 1308 | shares compounds with STAT3 inh-1 | HEK293T NF-kB luciferase reporter, TNF-alpha induced;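 active = inhibition above the mean of solvent-only control wells plus 3 SD, cutoff set per campaign, cut at about 13% in these data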;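 also: 0% = TNF-alpha with DMSO and 100% = TNF-alpha with MG high control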
# STAT1 inh 2 – counter-screen for STAT3 inhibitors: STAT1 inhibition; AID 1317; hit rate 27% among 1,200; inhibition, % at 5.7 µM; NIH 3T3 STAT1-luciferase reporter, IFN-gamma induced, luminescence; shares compounds with STAT3 inh-1;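 active = inhibition above the mean plus 3 SD of solvent-only control wells, limit set per screening run, cut at about 16% in these data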;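 also: 0% = DMSO with IFN-gamma and 100% = nifuroxazide control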
# PPC-1 tox – kills PPC-1 cells. shares compounds with PPC-1+TRAIL kill. PPC-1 viability, ATPlite luminescence, overnight. cytotoxicity, % at 5 µM. hit rate 50% among 1,200. AID 1447;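 active = reconfirmed compounds whose average cytotoxicity reaches 50% or more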;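 also: 0% = DMSO-treated cells and 100% = wells holding medium but no cells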
# HSP90 confirm – confirmation of HSP90 inhibitors; shares compounds with HSP90 refold inh; rabbit reticulocyte lysate, luciferase refolding luminescence, 3 h; inhibition, % at 5.9 µM; hit rate 64% among 2,300; AID 1846; in the data active = inhibition above about 18%;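 also: 0% = vehicle wells and 100% = reference inhibitor wells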
# FLuc counter – blocks native firefly luciferase in HSP90 counter-screen; shares compounds with HSP90 refold inh; purified native firefly luciferase, luminescence; inhibition, % at 5.9 µM; hit rate 48% among 2,300;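 active = inhibition above the mean inhibition of all tested sample wells plus 3 SD, cut at about 10% in these data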;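 also: 0% = DMSO with luciferase and 100% = wells lacking luciferase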
# Target sequence (P08659 whole entry, looked up): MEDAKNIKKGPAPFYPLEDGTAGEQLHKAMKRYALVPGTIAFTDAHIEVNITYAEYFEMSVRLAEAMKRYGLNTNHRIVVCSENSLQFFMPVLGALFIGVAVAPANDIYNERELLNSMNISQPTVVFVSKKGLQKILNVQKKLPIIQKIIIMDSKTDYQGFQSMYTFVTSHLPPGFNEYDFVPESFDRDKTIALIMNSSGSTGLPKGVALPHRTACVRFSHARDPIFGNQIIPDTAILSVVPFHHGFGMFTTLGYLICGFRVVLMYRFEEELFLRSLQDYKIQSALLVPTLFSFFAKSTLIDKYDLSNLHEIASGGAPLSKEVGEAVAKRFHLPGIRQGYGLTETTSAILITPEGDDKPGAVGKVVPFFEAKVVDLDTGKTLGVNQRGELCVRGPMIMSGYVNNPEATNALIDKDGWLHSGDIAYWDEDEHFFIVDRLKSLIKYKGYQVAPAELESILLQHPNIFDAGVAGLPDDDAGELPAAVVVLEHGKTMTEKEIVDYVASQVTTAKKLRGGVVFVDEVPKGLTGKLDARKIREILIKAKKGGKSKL
# Active calls of the source: *; ? = inconclusive; / = no result shown.
SMILES,PPC-1+TRAIL kill,HSP90 refold inh,STAT1 blocker,STAT3 inh-1,HSF1 inh,C8 TRAIL sens,STAT3 inh-2,NFkB inh 2,STAT1 inh 2,PPC-1 tox,others
CC(C)C(=O)Nc1ccc2oc(-c3cc(F)c(F)cc3Cl)nc2c1,-3.4,-3.9,-17.0,12.8,-4.5,14.5,/,/,/,/,
CN(C)c1ccc(C(=S)Nc2ccccc2)cc1,34.6,56.8*,-43.9,57.2*,-81.7*,42.6,23.2,-36.8,-108.6,/,HSP90 confirm=64.7*;FLuc counter=-4.6
CC(=O)/C(N=Nc1ccc2c(c1)OCCO2)=C(\C)O,4.6,25.4*,18.8,67.6*,-20.0,6.3,-6.1,-9.7,-92.0,/,HSP90 confirm=44.5*;FLuc counter=55.5*
C#CC(=O)N(c1ccc(OC)c(OC)c1)C(C(=O)NC1CCCC1)c1cccs1 (stereo not given),98.5*,3.7,35.6*,107.8*,/,90.3*,89.3*,18.5*,31.6*,98.2*,
Cc1ccc(C(=O)/C=C/Nc2cccc(O)c2)cc1,87.7*,4.0,6.6,94.2*,4.4,83.0*,90.0*,32.5*,34.0*,87.7*,
CCOC(=O)c1ccc(-n2cncn2)nc1,-1.5,1.3,0.8,15.2,1.5,-7.9,/,/,/,/,
Oc1cccc(C=NN=C2c3ccccc3-c3ccccc32)c1,/,/,/,/,/,1.0,/,/,/,/,
COCCn1c(C)cc(C(=O)COC(=O)c2n[nH]c3ccccc23)c1C,81.8*,44.0*,29.1,83.4*,?,87.8*,51.3*,23.4*,-19.6,83.7*,HSP90 confirm=66.5*;FLuc counter=69.3*
CC(C)OC(=O)c1sc2nc(-c3ccccc3)ccc2c1N,32.2,44.4*,-13.1,60.7*,-66.8*,54.4*,16.7,-23.4,-162.9,/,HSP90 confirm=53.5*;FLuc counter=52.4*
C=CCn1c(C)cc(C(=O)CSc2nc3ccccc3[nH]2)c1C,29.3,31.7*,30.0,98.7*,-22.1,46.0,61.0*,14.6*,-64.5,/,HSP90 confirm=61.9*;FLuc counter=63.3*
c1ccc(-c2ccc(-c3ccccn3)nn2)nc1,16.3,27.6*,-13.2,51.0*,-19.9,/,38.3,0.3,-44.4,/,HSP90 confirm=54.1*;FLuc counter=36.0*
CCNC(=O)C1(C)CCCN(C(=O)c2ccc(C(F)(F)F)nc2C)C1 (stereo not given),/,/,/,/,/,-6.8,/,/,/,/,
O=C(NCc1ccc2c(c1)OCO2)c1cc(-c2ccccc2)on1,20.6,-0.3,4.8,-0.5,/,-1.4,/,/,/,12.6,
Cc1nnc(NC(=O)c2sc3ccccc3c2Cl)s1,81.0*,18.0*,23.7,66.2*,10.8,86.9*,45.4*,13.3*,19.2*,81.0*,HSP90 confirm=34.7*;FLuc counter=18.5*
O=C(C(=O)N(Cc1ccccc1)Cc1ccccc1)c1c(-c2ccccc2)[nH]c2ccccc12,/,/,/,/,/,24.2,/,/,/,/,
O=C(CSc1nnc(NC(=O)c2ccc3c(c2)OCO3)s1)NCc1ccco1,80.2*,7.1,23.2,53.3*,/,81.7*,21.8,2.6,-17.6,79.5*,
CC(C)c1ccc2oc(-c3ccc(N)cc3)nc2c1,68.5*,22.6*,27.8,77.7*,-7.3,80.3*,32.1,5.1,-88.0,72.5*,HSP90 confirm=49.6*;FLuc counter=46.3*
O=C(Nc1nsc(-c2ccccc2)n1)c1cccs1,25.1,8.3,-51.5,45.2*,5.0,51.2*,0.4,-34.4,-104.9,34.2,
O=C(Nc1ccc2c(c1)OCCO2)c1ccccc1F,27.7,13.9,-23.6,52.3*,0.3,48.5,16.9,-23.0,-71.3,33.1,
c1ccc(COc2ccc(OCCn3cncn3)cc2)cc1,8.7,-0.1,-28.1,-4.3,10.5,-1.4,/,/,/,11.0,
Cc1nc2cc(NC(=O)Nc3cccc4ccccc34)ccc2n1C,33.5,0.0,-51.4,19.5,15.0,47.6,/,/,/,34.9,
CC1CCCCC1NC(=O)COC(=O)c1c2c(nc3ccccc13)/C(=C\c1ccco1)CC2 (stereo not given),/,/,/,/,/,-6.0,/,/,/,/,
CCC(=O)Nc1cccc(-c2cn3ccsc3n2)c1,-2.4,2.4,-6.8,10.2,-5.7,11.0,/,/,/,8.6,
COc1ccc2c(=O)c(-c3nc(C)cs3)coc2c1,44.9,4.8,-16.2,51.3*,6.9,66.4*,4.1,-16.7,-103.2,56.8*,
CC(=O)Nc1ccccc1OCC(=O)c1cc(C)n(Cc2cccs2)c1C,14.0,47.4*,7.0,79.4*,-19.2,25.5,84.1*,27.4*,-15.9,/,HSP90 confirm=68.7*;FLuc counter=-15.3
SMILES,PPC-1+TRAIL kill,HSP90 refold inh,STAT1 blocker,STAT3 inh-1,HSF1 inh,C8 TRAIL sens,STAT3 inh-2,NFkB inh 2,STAT1 inh 2,PPC-1 tox,others
CCNC(=O)N1CCNC(=O)C1CC(=O)OC (stereo not given),0.8,-1.3,-12.7,-5.5,-6.3,0.8,/,/,/,9.2,
O=C(/C=C/Nc1cccc(O)c1)c1ccccc1,73.6*,-3.5,6.7,86.0*,10.4,66.9*,65.3*,-3.1,2.5,71.6*,
NC(Cc1ccc(Cl)cc1)c1csc(Nc2ccc(C(=O)NCCCO)cn2)n1 (stereo not given),/,/,/,/,/,8.4,/,/,/,/,
CNS(=O)(=O)c1cccc(C(=O)OCC(=O)Nc2ccc(-c3nc4ccc(C)cc4s3)cc2)c1,38.6,4.1,28.0,68.3*,-21.5,75.4*,32.5,-13.4,-79.2,48.5,
COc1nc(OC)nc(N2CCC(C(=O)NCc3cccs3)CC2)n1,-1.3,-1.9,5.6,5.8,-6.1,-3.6,/,/,/,1.7,
Cc1nc2sc(-c3ccccc3)cc2c(=O)[nH]1,65.0*,16.7*,25.1,68.7*,-0.4,77.2*,35.0,-1.2,-42.5,60.6*,
CC(C)NC(=O)N[C@H]1C=C[C@H](CC(=O)NCc2ccc(Oc3ccccc3)cc2)O[C@@H]1CO,/,/,/,/,/,-4.9,/,/,/,/,
Cc1nc(-c2ccc(NC(=O)c3ccccc3)cc2)cs1,64.3*,20.6*,29.3,70.7*,14.3,75.9*,23.3,-23.3,-125.5,61.3*,HSP90 confirm=39.6*;FLuc counter=27.9*
Cc1nc(C)c(C(=O)Nc2ncc([N+](=O)[O-])s2)o1,25.6,47.0*,29.8,67.7*,7.6,7.7,20.1,-4.1,-80.2,/,HSP90 confirm=65.8*;FLuc counter=40.6*
Cc1csc(SCC(=O)c2cc(C)n(Cc3cccs3)c2C)n1,30.3,65.1*,39.9*,78.7*,-45.7,78.9*,51.7*,24.0*,-26.0,/,HSP90 confirm=84.9*;FLuc counter=81.1*
COc1ccc(NC(=O)c2cc(-c3cc(C)cc(F)c3)n[nH]2)cc1OC,/,/,/,/,/,5.3,/,/,/,/,
Cc1cc(C(=O)Nc2ccc3c(c2)OCCO3)co1,44.0,10.1,-22.4,7.9,15.4,47.6,/,/,/,40.2,
